Bioassay records deposited in PubChem by The Scripps Research Institute Molecular Screening Center.
ASK1 primary – ASK1 kinase inhibitors, primary screen, biochemical, AlphaScreen | Mitogen-activated protein kinase kinase kinase 5 (Homo sapiens), Q99683 | AlphaScreen MKK6 phosphorylation by ASK1, luminescence | inhibition, % at 7.44 µM | 0.99% of 22,000 active | AID 1159602, 2016; in the data active means inhibition above about 35%;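 further: 0% = median of compound wells and 100% = no enzyme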
ULK1 inh – ULK1 kinase inhibitors, primary screen, biochemical, AlphaScreen; Serine/threonine-protein kinase ULK1 (Homo sapiens), O75385; AlphaScreen Atg13 phosphorylation by ULK1, luminescence; inhibition, % at 5.96 µM; 1.9% of 30,000 active; AID 1259251, 2017; in the data active means inhibition above about 43%;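 further: 0% = median of compound wells and 100% = no enzyme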
Target sequence (O75385 whole entry, looked up): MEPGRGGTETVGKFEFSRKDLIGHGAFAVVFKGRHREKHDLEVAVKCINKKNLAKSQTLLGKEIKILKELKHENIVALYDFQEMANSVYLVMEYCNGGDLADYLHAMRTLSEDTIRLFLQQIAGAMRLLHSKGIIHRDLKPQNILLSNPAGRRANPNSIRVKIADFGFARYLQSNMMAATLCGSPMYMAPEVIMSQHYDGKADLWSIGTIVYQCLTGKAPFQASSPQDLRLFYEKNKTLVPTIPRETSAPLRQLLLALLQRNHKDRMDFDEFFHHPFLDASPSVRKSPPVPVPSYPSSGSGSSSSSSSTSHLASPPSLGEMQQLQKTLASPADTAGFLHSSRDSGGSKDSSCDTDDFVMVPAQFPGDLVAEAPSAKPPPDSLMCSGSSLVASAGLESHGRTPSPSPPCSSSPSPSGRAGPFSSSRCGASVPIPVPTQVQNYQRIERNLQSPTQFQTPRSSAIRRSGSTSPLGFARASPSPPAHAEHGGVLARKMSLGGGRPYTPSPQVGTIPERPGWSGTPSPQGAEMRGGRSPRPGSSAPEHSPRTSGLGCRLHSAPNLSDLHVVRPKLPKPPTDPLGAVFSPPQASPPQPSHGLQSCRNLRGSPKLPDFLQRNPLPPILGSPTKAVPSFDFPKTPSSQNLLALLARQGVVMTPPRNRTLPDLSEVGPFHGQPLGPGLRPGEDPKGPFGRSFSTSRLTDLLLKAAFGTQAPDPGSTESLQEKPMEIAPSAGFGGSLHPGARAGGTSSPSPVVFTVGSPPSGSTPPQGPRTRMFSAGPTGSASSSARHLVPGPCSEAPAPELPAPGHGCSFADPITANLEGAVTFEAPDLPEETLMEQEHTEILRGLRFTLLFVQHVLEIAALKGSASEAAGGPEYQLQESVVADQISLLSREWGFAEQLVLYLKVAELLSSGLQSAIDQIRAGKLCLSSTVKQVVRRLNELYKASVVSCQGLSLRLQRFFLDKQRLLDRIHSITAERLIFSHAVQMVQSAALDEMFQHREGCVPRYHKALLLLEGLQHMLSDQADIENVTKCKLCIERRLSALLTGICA
The depositor's hits bear a star; / = no result shown. Sampled rows, rich in hits. Any-hit rate of the full collection: about 2.5%.

SMILES	ASK1 primary	ULK1 inh
Cn1cc(-c2nc(Nc3ccc(-n4cnc(N5CCC(O)CC5)n4)cc3)ncc2Cl)cn1	-95	71*
NC(Cc1ccccc1)c1nc2ccc(-c3cncc4ccccc34)cc2[nH]1 (stereo unspecified)	4	57*
Cn1cc(-c2ccc3cnc(Nc4ccc(N5CCOCC5)cc4)nc3c2)cn1	19	84*
COc1cc(Nc2ncc(C)c(NCCOc3ccccc3)n2)cc(OC)c1OC	5	63*
CC(=O)Nc1ccc(Nc2nc(Nc3ccc(N4CCOCC4)cc3)nc3c2ncn3C2CCCCC2)cc1	8	48*
CN(Cc1ccccc1)c1cc(-c2ccncc2)nc(-c2cccnc2)n1	/	-14
FC(F)(F)c1ccc(Nc2cc(Nc3ccc4c(c3)OCO4)ncn2)cc1	14	-12
N#Cc1cc(-c2ccnc(Nc3ccc(-n4cnc(C(F)(F)F)n4)cc3)n2)ccc1N1CCC(O)CC1	6	1
CNC(=O)c1ccc(Nc2cc(Nc3ccccc3C(=O)NC)c(C(F)(F)F)cn2)nc1	-9	87*
C/C(CC(=O)Nc1ccccc1C(F)(F)F)=N\NC(=O)c1ccc(F)cc1	/	8
Oc1ccc(CCNc2ccnc(NCc3cccnc3)n2)cc1	-10	-25
Cc1nc(C)n(-c2ccc(Nc3ncc4ccc(-c5cn[nH]c5)cc4n3)cc2)n1	-41	36
N[C@H]1CC[C@@H](C(=O)Nc2cccc3cnccc23)C1	-9	-1
c1ccc(OCCNc2nc(Nc3cccnc3)nc3nc[nH]c23)cc1	14	48*
COc1cc(Nc2nc(Nc3ccc(N4CCOCC4)cc3)ncc2C)cc(OC)c1OC	20	45*
COc1cc(Nc2nc(NCCCN3CCCC3=O)c3ncn(C(C)C)c3n2)cc(OC)c1OC	8	16
COc1ccc(CC(=O)Nc2ncc3ccc(-c4cn[nH]c4)cc3c2C#N)cc1	-39	5
CCCNc1nc(N2CCN(c3ccccn3)CC2)nc2c1ncn2C(C)C	15	-4
COc1cc(Nc2nc(-c3cccc(C(C)=O)c3)ncc2C)cc(OC)c1OC	7	25
Cc1ncn(-c2ccc(Nc3ncc4cccc(-n5cccn5)c4n3)cc2)n1	-23	45*
COc1ccc(-c2cccc(C(=O)NCCCN3CCCC3=O)n2)cn1	-6	-8
Cc1cnc(Nc2ccc(N3CCOCC3)cc2)nc1NC1CC1	18	38
O=C1CCCN1CCCNc1nc(Nc2ccc(C(F)(F)F)cc2)nc2nc[nH]c12	8	53*
CN1CCN(c2ccc(-c3ncc(C(=O)Nc4ccc(Oc5ccccc5)cc4)s3)cc2)CC1	-6	-29
Nc1nc(NCc2ccc3c(c2)OCO3)cc(Nc2ccc(N3CCOCC3)cc2)n1	33	16
SMILES	ASK1 primary	ULK1 inh
NS(=O)(=O)c1ccc(Nc2nccc(-c3ccc(NS(=O)(=O)Cc4ccccc4)cc3)n2)cc1	-14	33
O=C(Nc1ccc2[nH]ncc2c1)[C@@H]1CCCN1C(=O)C(O)c1ccc(Br)cc1 (stereo partly specified)	15	6
NC(=O)c1ccc2nc(-c3cccc(N)c3)sc2c1	7	8
CNS(=O)(=O)c1ccccc1Nc1cc(Nc2cc(-c3cncnc3)nc(C)n2)ncc1C(F)(F)F	14	73*
COc1cc(NC(=O)C(N)c2ccc(Cl)cc2)c(F)cc1-c1cn[nH]c1 (stereo unspecified)	13	65*
Cc1ccc(-c2ccc(Nc3ncc4ccc(-c5cnn(C)c5)c(Cl)c4n3)cc2)cn1	2	44*
CN(C)CCNc1onc(-c2ccnc(Nc3ccc(N4CCOCC4)cc3)c2)c1-c1ccc(F)cc1	33	14
O=C(Nc1ccc(Oc2ccccc2)cc1)c1cnc(N2CCc3ccccc3C2)s1	-5	3
Cc1ccc(C(=O)Nc2ccc(CN3CCN(C)CC3)c(C(F)(F)F)c2)cc1C#CC1=CNC2=CC=CNN12	/	-27
O=C(NCc1ccccc1)c1cnc(N2CCOCC2)s1	-21	-6
Cc1nc2ccc(-c3ccnc(Nc4cccc(C(=O)N5CCCC5)c4)n3)cc2c(=O)n1C	3	-10
CCN(CC)C(=O)C1CCCN(c2nc(Nc3ccc(N4CCOCC4)cc3)c3ncn(CCN4CCCC4=O)c3n2)C1 (stereo unspecified)	3	2
c1cncc(Nc2nc(Nc3ccc(N4CCOCC4)cc3)c3ncn(-c4ccsc4)c3n2)c1	29	49*
Cc1ncn(-c2ccc(Nc3ncc4cccc(-c5cccc(F)c5)c4n3)cc2)n1	-7	1
Cc1cnc(Nc2ccc(N3CCOCC3)cc2)nc1Nc1ccc(N2CCOCC2)cc1	21	13
O=C(Nc1cccc2c(=O)[nH]ccc12)C1COc2ccccc2O1 (stereo unspecified)	-28	-7
COc1cc2nc(Nc3ccccn3)nc(Nc3ccc(N4CCOCC4)cc3)c2cc1OC	9	-9
O=C(Nc1ccc2[nH]ncc2c1)[C@H](O)COc1ccc(Br)cc1	-14	-9
O=C(Nc1ccc(N2CCOCC2)cc1)c1cc(NCCCN2CCCC2=O)nc2ccccc12	-9	51*
COc1cc2nc(Nc3ccc(N4CCOCC4)cc3)nc(NCCCN3CCCC3=O)c2cc1OC	17	21
OCCNc1nc(-c2cccs2)nc2c1ncn2Cc1ccc(C(F)(F)F)cc1	-2	-32
O=C(Cc1cn(-c2ccc(N3CCN(Cc4ccc5c(c4)OCO5)CC3)nn2)c2ccccc12)Nc1ccccc1	-2	0
